Compound activity: PubChem BioAssay, National Center for Advancing Translational Sciences (NCATS)
Shown are actives, neighbours in structure and some others; about 19% of the full set was active somewhere.
SARS PLpro yeast – qHTS of Yeast-based Assay for SARS-CoV PLP; Potency, µM (highest dose often 32.9 µM), actives largely listed as activators; 0.19% of 330,000 active; S. cerevisiae expressing SARS-CoV PLpro, growth rescue; calls by dose curve; further: nearly all actives have a fitted effect of over 55% in size
AMA1 RON2 block – qHTS for Inhibitors of AMA1-RON; Towards Development of Antimalarial Drug Lead: Primary Screen; Potency, µM (titrated, usually from 58.2 µM), usual class: inhibitors; AID 720542, 2013; 0.2% of 360,000 active; AlphaScreen AMA1-biotinylated RON2 peptide binding; further: nearly all actives have a fitted effect of over 45% in size
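AMA1 (3D7) with his tag at 25 nM final met compounds first, then biotinylated RON2 peptide at 25 nM; detection used donor plus acceptor beads, 10 µg/mL apiece, read by AlphaScreen after 30 min at room temperature.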
Pf growth 48h – Primary qHTS for delayed death inhibitors of the malarial parasite plastid, 48 hour incubation. AID 504832, 2011. P. falciparum luciferase growth in erythrocytes, 48 h. 5.9% of 310,000 active. Potency, µM (highest dose often 28.7 µM), usual class: inhibitors
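Read-out is firefly luciferase luminescence from an integrated reporter in P. falciparum, so falling signal marks reduced parasite growth. Infected erythrocytes were at 2% hematocrit and 0.1% parasitemia (final) in Albumax-supplemented RPMI 1640.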
CHX counter – Cycloheximide Counterscreen for Small Molecule Inhibitors of Shiga Toxin; cell reporter, cycloheximide protein synthesis inhibition counterscreen; 12% of 300,000 active; max response, %; in the data active means max response mostly above about 13%, no sharp cut-off; inactive means mostly below about 14%; further: read at 38.3 µM for the half of the compounds with a filed dose
Pf growth 96h – Primary qHTS for delayed death inhibitors of the malarial parasite plastid, 96 hour incubation | Potency, µM (titrated, usually from 28.7 µM), usual class: inhibitors | P. falciparum luciferase reporter growth, 96 h | 6.9% of 320,000 active
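Plates of compound plus infected erythrocytes (2% hematocrit, 0.05% parasitemia final) incubate 96 hours, 37 C, 5% CO2. Detection reagent added; reduced luminescence from the parasites' luciferase reporter flags inhibition.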
Shiga toxin inh – A qHTS for Small Molecule Inhibitors of Shiga Toxin. inhibition, % at 38.7 µM. Vero cells, Shiga toxin protein synthesis inhibition reporter. 9.2% of 290,000 active. AID 2315, 2010; in the data active means inhibition mostly above about 28%, no sharp cut-off; inactive means mostly below about 43%
Each line names hits and unclear results; the compound was inactive in the other large screens. Unless noted, the call rests on the fitted dose curve; in most records, active means well fitted curve in the direction sought with a large enough effect; inconclusive means small, poorly fitted or top-dose-only effect, or another doubt; inactive means no such curve, though single readings can be large; an effect the other way counts as inactive or inconclusive.

O=C(Nc1ccc(F)c(Cl)c1)c1cccnc1	CHX counter 14
COc1ccc(C(=O)C(=O)c2ccc(OCCO)cc2)cc1	none (no result: CHX counter, Shiga toxin inh)
COc1ccc(C(C#N)=Cc2ccc(N(C)CCC#N)cc2)cc1	none (no result: SARS PLpro yeast, Pf growth 48h, CHX counter, Pf growth 96h, Shiga toxin inh)
Nc1ccc2c(c1)OC1(CCCC1)O2	CHX counter 47.5, Pf growth 96h 4.15µM, Shiga toxin inh 99.0
COc1ccc(-n2cnc3cc(NCc4ccccn4)ccc32)cc1	Pf growth 48h inconclusive, Pf growth 96h inconclusive
Cc1ccc2nc(-c3ccc(NC(=O)COCC(=O)O)cc3)sc2c1	CHX counter 56, Shiga toxin inh 50
Cc1nn2c(NCc3ccccn3)cc(C(C)(C)C)nc2c1-c1ccccc1	Pf growth 48h 4.65µM, Pf growth 96h 2.94µM
CCC(C)c1ccc(OCC(=O)Nc2ccc(Cl)cn2)cc1 (stereo unspecified)	CHX counter 35 (no result: Pf growth 48h)
c1csc(CNc2ccc3c(c2)OCCO3)c1	CHX counter 110.7, Shiga toxin inh 93.4
COc1ccc(NC(=S)N/N=C/c2ccc(F)c(F)c2)cc1	CHX counter 20, Shiga toxin inh 41
COc1cc(-c2cc(C(=O)Nc3cccc(S(=O)(=O)N(C)C)c3)c3ccccc3n2)cc(OC)c1OC	Pf growth 48h inconclusive, Pf growth 96h inconclusive
CN(CC(=O)Nc1ccc(S(=O)(=O)N2CCCC2)cc1)Cc1cccc(Cl)c1Cl	Pf growth 96h 9.3µM
Nn1c(SCC(=O)Nc2ccccc2F)nnc1-c1cccnc1	none
Cc1cc(=O)oc2cc(OCC#N)ccc12	none
O=C(NC(=S)NCCc1ccccc1)C1CCCCC1	CHX counter 33.6, Shiga toxin inh 54.8
CN(C)CCNC(=O)/C(=C/c1ccc(-c2ccc(Cl)cc2)o1)NC(=O)c1ccccc1	Pf growth 48h 13µM
Cc1nnc(SCCOc2ccccc2)s1	CHX counter 25.7
O=C(CCNC(=O)c1ccc([N+](=O)[O-])cc1)Oc1ccc(F)c(F)c1	none (no result: Pf growth 48h, CHX counter, Pf growth 96h, Shiga toxin inh)
O=C(Nc1cccnc1)c1cc(-c2cc(Cl)ccc2O)n[nH]1	Pf growth 48h inconclusive, CHX counter 38.9, Pf growth 96h 0.738µM, Shiga toxin inh 91.1
COC(=O)C1=CO[C@@H](C)[C@@H]2CN3CCc4c([nH]c5ccccc45)[C@@H]3C[C@H]12	none (no result: SARS PLpro yeast, AMA1 RON2 block, Pf growth 48h, Pf growth 96h)
Cc1ccc(NC(=O)N(Cc2cccs2)Cc2cc3cc4c(cc3[nH]c2=O)OCO4)cc1	SARS PLpro yeast inconclusive, Pf growth 48h inconclusive, Pf growth 96h inconclusive (no result: AMA1 RON2 block)
CCc1ccc(NC(=O)NCc2ccc3c(c2)OCO3)cc1	none
COc1ccc(CCNCCC(c2ccccc2)c2ccccc2)cc1OC	none (no result: SARS PLpro yeast, Pf growth 48h, CHX counter, Pf growth 96h, Shiga toxin inh)
CCCCn1c(Cn2nc(C(=O)O)c3ccccc3c2=O)nc2cc(S(N)(=O)=O)ccc21	none
COc1ccc(Cl)cc1NC(=O)CCN1C(=O)C2C3CCC(C3)C2C1=O (stereo unspecified)	none
O=C(COn1nnc2ccc(S(=O)(=O)N3CCOCC3)cc21)Nc1c(F)c(F)c(F)c(F)c1F	none
Brc1ccc(CNc2cc3c(cc2Br)OCCO3)cc1	AMA1 RON2 block 12.6µM
O=C1C(Cc2ccc(O)cc2)NC(=S)N1C1CCCCC1 (stereo unspecified)	none
CCOC(=O)c1cnc(SC)nc1Nc1cccc(F)c1	none
COc1ccc(-c2cc(C(=O)Nc3cc(C)nn3-c3ccccc3)no2)cc1OC	Pf growth 48h inconclusive
